From paper PMC5540273 (PLoS ONE, 2017)

Assays:
Details in all cases: concentration: 1 μM, replicates: in singlicate; n = 1
YANK2 = test system: T1, YANK2
T1 construct: gene STK32B

YANK3 = test system: T2, YANK3
T2 construct: gene STK32C

YES = test system: T3, YES
T3 construct: gene YES1

YSK1 = test system: T4, YSK1
T4 construct: gene STK25

YSK4 = test system: T5, YSK4
T5 construct: gene MAP3K19

ZAK = test system: ZAK
ZAP70 = test system: ZAP70
p38-alpha = test system: T6, p38-alpha
T6 construct: gene MAPK14

p38-beta = test system: T7, p38-beta
T7 construct: gene MAPK11

p38-delta = test system: p38-delta
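Note: KINOMEscan kinase panel screen.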

SMILES	%Inh (YANK2) [%]	%Inh (YANK3) [%]	%Inh (YES) [%]	%Inh (YSK1) [%]	%Inh (YSK4) [%]	%Inh (ZAK) [%]	%Inh (ZAP70) [%]	%Inh (p38-alpha) [%]	%Inh (p38-beta) [%]	%Inh (p38-delta) [%]
Cc1ccc(NC(=O)Nc2ccccc2)cc1-c1ccc(C(=O)Nc2ccncc2)cc1 [GSK1398471]	5	0	12	21	94.6	53	0	0	0	19
COc1ccc(Nc2nccc(N3CCC(NC(=O)c4cc5ccccc5s4)C3)n2)cc1 (centres unmarked) [GSK1379738]	6	0	17	7	47	60	0	20	0	42
COC(=O)C(Cc1ccccc1)NC(=O)NC1CCN(c2ccnc(Nc3ccc(F)cc3)n2)C1 (centres unmarked) [GSK1379714]	0	7	0	0	82	5	7	0	0	0
CN1c2ccc(-c3ccc(C(N)=O)cc3)cc2-c2[nH]ncc2S1(=O)=O	0	0	0	0	0	5	5	0	4	38
COc1ccc(Nc2nccc(N3CCC(NC(=O)C(C)c4ccc(Cl)cc4)CC3)n2)cc1 (centres unmarked) [GSK1379812]	2	1	0	0	0	0	0	1	0	27
Cc1cccc2c(-c3ccncn3)c(-c3ccc(F)cc3)nn12 [GW515532]	41	18	0	8	16	9	20	91.6	1	15
COc1ccc(CSc2nnc(-c3ccc4ncsc4c3)o2)cc1C(F)(F)F	11	0	0	11	70	0	11	0	10	0
Nc1cccc(-c2ccc3c(N)n[nH]c3c2)n1 [GSK2192730]	0	0	0	26	83	10	3	8	0	22
Cn1cncc1C(=O)NC1CCN(c2ccnc(Nc3ccc(F)cc3)n2)C1 (centres unmarked) [GSK1379717]	4	0	12	0	38	100	43	0	0	5
CCCCc1nn2ncccc2c1-c1ccnc(NC2CC2)n1 [GW684374]	3	0	0	25	18	24	0	61	0	40
CCc1ccc(-c2ccc3c(c2)-c2n[nH]cc2S(=O)(=O)N3C)cc1	0	0	0	0	0	5	3	0	0	0
CC(C)c1cc(-c2ccc3c(N)n[nH]c3c2)nc(N)n1 [GSK2250882]	0	19	16	14	33	11	0	9	0	18
Fc1ccc(-c2nc[nH]c2-c2ccncc2)cc1 [SB-217360]	28	0	0	0	22	0	0	97.9	21	0
CNC(=O)c1ccc(C)c(-n2c(C)cc(OCc3ccc(F)cc3F)c(Br)c2=O)c1	0	0	0	0	0	0	0	–	94.5	0
Fc1ccc(-c2nc3n(c2-c2ccncc2)CCS3)cc1 [GI98581]	5	21	0	0	5	4	0	98.4	14	14
COc1cc2ncnc(Nc3cccc(Br)c3)c2cc1OC.Cl [GI230329]	0	13	3	4	63	12	0	47	0	46
Cc1ccccc1Cn1ccn2c(=O)cc(N3CCOCC3)nc12 [GSK2269905]	0	7	19	16	28	0	0	0	0	7
Cc1nccc(-c2c(-c3ccc(F)cc3)ncn2CCCN2CCOCC2)n1.Cl [SB-282975]	0	5	18	0	22	28	25	61	26	0
COC(=O)c1cccc(NC(=O)NC2CCN(c3ccnc(Nc4ccc(F)cc4)n3)C2)c1 (centres unmarked) [GSK1379725]	0	0	8	0	8	2	0	0	0	51
COc1ccc(CSc2nnc(-c3ccc4nccn4c3)o2)cc1C(F)(F)F	8	0	0	14	92.3	0	0	4	21	0
Cn1cnc2c(N)ncnc21 [SKF-97623]	0	0	0	0	0	0	12	0	0	4
